RORg inh = qHTS for inhibitors of ROR gamma transcriptional activity | Drosophila S2 Gal4-RORgamma UAS-luciferase reporter, 20 h | Potency, µM (series often up to 53.6 µM), for the others: at the top dose activity change, negative = inhibition, most hits filed as inhibitors | 310,000 tested, 5.4% active; also: % is scaled to controls: 0 for no effect and ±100 for the full control effect; nearly all actives have a fitted effect of over 60% in size
Target sequence (P51450 whole entry, looked up, the tested form may be a part): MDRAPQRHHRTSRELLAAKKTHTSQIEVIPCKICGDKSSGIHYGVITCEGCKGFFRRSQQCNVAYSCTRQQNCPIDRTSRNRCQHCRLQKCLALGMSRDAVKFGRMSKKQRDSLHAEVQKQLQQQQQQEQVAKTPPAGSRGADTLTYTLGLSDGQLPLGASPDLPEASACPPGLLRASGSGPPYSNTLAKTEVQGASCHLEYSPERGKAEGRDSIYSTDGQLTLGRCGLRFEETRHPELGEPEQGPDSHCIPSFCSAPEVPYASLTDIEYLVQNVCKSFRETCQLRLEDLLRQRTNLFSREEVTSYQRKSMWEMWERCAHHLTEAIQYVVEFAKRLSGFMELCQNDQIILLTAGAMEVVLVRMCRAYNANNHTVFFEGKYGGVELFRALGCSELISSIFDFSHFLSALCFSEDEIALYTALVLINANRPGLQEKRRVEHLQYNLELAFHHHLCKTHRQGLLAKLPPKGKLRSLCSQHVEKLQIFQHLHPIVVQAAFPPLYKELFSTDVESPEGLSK
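A Gal4/UAS one-hybrid system in insect cells: metallothionein-promoter Gal4–ROR gamma fusion plus Photinus luciferase reporter. Copper sulfate 700 uM final, 20 hr ambient incubation, luminescent detection after 10 min with reagent.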
KB-3-1 tox = qHTS assay for MDR1-selective chemotherapeutics: Primary screen using the parental adenocarcinoma cell KB-3-1. KB-3-1 viability, CellTiter-Glo ATP luminescence, 72 h. Potency, µM (series often up to 46.1 µM), hits mostly cytotoxic. 400,000 tested, 1.4% active; also: % is scaled to controls: 0 for no effect and ±100 for the full control effect; nearly all actives have a fitted effect of over 60% in size
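Multi-concentration cytotoxicity screen in KB-3-1 cells grown in DMEM lacking phenol red with 10% FBS. After 72 h at 37 °C with compound, ATP-dependent luminescence was recorded.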
SW480 rereplic = A quantitative high throughput screen for small molecules that induce DNA re-replication in SW480 colon adenocarcinoma cells | SW480 DNA re-replication, Hoechst DNA content imaging, 48 h | Potency, µM (doses to about 46.1 µM), for inactives: top-dose re-replication activation, hits mostly activators | 340,000 tested, 1.8% active | AID 624297, 2012; also: % of control where 0% means no effect; nearly all actives have a fitted effect of over 55% in size
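SW480 cells exposed to compounds for 48 hr at 37 C, 5% CO2, then Hoechst-stained 40 min. Nuclear DNA content imaged by fluorescence scanning (405 nm excitation, 500-530 nm emission); re-replication scored as increased high-intensity nuclei.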
KB-V1 MDR tox = qHTS assay for MDR1-selective chemotherapeutics: Primary screen using the drug-selected MDR subline cells KB-V1 | KB-V1 MDR cells viability, CellTiter-Glo, 72 h | Potency, µM (series often up to 46.1 µM), actives largely listed as cytotoxic | 400,000 tested, 3.4% active | AID 1347076, 2019; also: % is scaled to controls: 0 for no effect and ±100 for the full control effect; nearly all actives have a fitted effect of over 60% in size
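Potencies derive from concentration-effect curves fitted to normalized luminescence (CellTiter-Glo) of KB-V1 cells treated for 72 h at 37 degrees C in phenol-red-free DMEM containing 10% FBS.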
MCF10A rereplic = A quantitative high throughput screen for small molecules that induce DNA re-replication in MCF 10a normal breast cells. MCF 10A DNA re-replication, Hoechst nuclear intensity, 48 h. Potency, µM (series often up to 46.1 µM), inactives show at the highest dose activity, positive = re-replication, usual class: activators. 350,000 tested, 2.9% active. AID 624296, 2012; also: % of control where 0% means no effect; nearly all actives have a fitted effect of over 50% in size
VP16 counter = VP16 counterscreen qHTS for inhibitors of ROR gamma transcriptional activity. Potency, µM (top dose mostly 53.6 µM), for inactives: at the top dose activity, negative = inhibition, actives largely listed as inhibitors. 310,000 tested, 3.5% active. Drosophila S2 Gal4-VP16 UAS-luciferase, luminescence, 20 h. AID 2546, 2010;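 also: Gal4-VP16 expression switched on by copper sulfate through the metallothionein promoter; % is scaled to controls: 0 for no effect and ±100 for the full control effect; nearly all actives have a fitted effect of over 50% in size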
* = called active by the depositor; i = inactive; ? = inconclusive; nt = not tested or not shown; ! = a repeat was not active; [ ] = remark or other dose. Compounds with a hit are over-represented: about 10% of the library has one in this group of screens. Calls follow the shape of the dose curve; as a rule, active = well fitted curve in the direction sought with a large enough effect; inconclusive = small, poorly fitted or top-dose-only effect, or another doubt; inactive = no such curve, though single readings can be large; an effect the other way counts as inactive or inconclusive. Potency is read from the fitted curve at half-maximal effect.

SMILES | RORg inh | KB-3-1 tox | SW480 rereplic | KB-V1 MDR tox | MCF10A rereplic | VP16 counter
CCN(Cc1ccccc1)c1ccc(N=Nc2nn(C)c(C)c2[N+](=O)[O-])cc1 | ? | ? | -12.0% | 6.51µM* | 0.0% | ?
O=C(Nc1cccc(S(=O)(=O)N2CCCC2)c1)[C@H]1C[C@H](O)[C@@H](CO)O1 | nt | i | nt | i | nt | nt
CCOC(=O)c1cccc(NC(=O)c2cc3c(Cl)nc4ccc(C)cc4c3s2)c1 | nt | i | nt | i | nt | nt
CCOC(=O)c1c(NC(=O)CSc2nc3ccccc3o2)sc(C(C)=O)c1C | 12.6µM* | i | 0.7% | i | ? | ?
CCCC(=O)NC(c1cccc([N+](=O)[O-])c1)c1ccc2cccnc2c1O (centres undefined) | nt | 9.2µM* | nt | ? | nt | nt
Cc1noc(C)c1-c1nccc(-n2ccnc2)n1 | -17.4% | nt | nt | nt | nt | -9.6%
CC(C)C(=O)N1CCC1(C)C(=O)Nc1ccc(-n2cncn2)cc1 (centres undefined) | nt | i | nt | i | nt | nt
Nc1nc2ccc(Cl)cc2cc1C(=O)NCCc1c[nH]c2ccccc12 | nt | 9.2µM* | nt | i | nt | nt
C[C@@]1(O)CCOC(=O)C1 | -0.5%[16.9 µM] | nt | nt | nt | nt | 3.4%[17 µM]
CCOC(=O)CN1C(C(=O)c2ccccc2)=C(OC(=O)c2ccccc2)c2ccccc2S1(=O)=O | nt | i | nt | i | nt | nt
Cc1onc(-c2ccccc2)c1C(=O)N1CCN(Cc2ccccc2)CC1 | -16.7% | i | -0.4% | 23.1µM* | 2.9% | 0.2%
O=c1[nH]cc(-c2ccc(Br)cc2)n1Cc1ccccc1 | -6.8% | i | -6.4% | i | ? | -1.3%
COc1ccccc1C(=O)N/N=C(\C)c1ccc(NC(=O)Cc2ccccc2)cc1 | 18.4% | i | 17.0% | i | 10.4% | 7.94µM*
COc1cc2c(=O)c(C(=O)c3ccc(F)cc3)cn(Cc3cccc(F)c3)c2cc1OC | nt | i | nt | i | nt | nt
COCCN(CC1CCCN(C2Cc3ccccc3C2)C1)C(=O)c1cccc(C)c1 (centres undefined) | -3.3% | ? | -0.1% | i | 0.9% | 1.1%
O=C1CC(N2CCN(c3ccc(F)cc3)CC2)C(=O)N1c1ccc(F)cc1 (centres undefined) | 0.4% | i | -22.1% | i | 1.0% | -0.2%
O=C(O)CCC(=O)Nc1ccc(N2CCCCCC2)cc1 | 2.51µM* | i | 1.2% | i | 20.5% | -25.0%
CC(C)N1CCc2c(sc(NC(=O)c3ccc(C(=O)c4ccccc4)cc3)c2C(N)=O)C1 | -12.9% | i | ? | i | 16.4µM* | -19.8%
COC(=O)c1ccc(COc2ccc(/C=N/NC(N)=S)cc2)o1 | 11.2µM* | i | -5.5% | ? | ? | ?
Fc1ccc(-c2c[nH]c(=S)n2Cc2ccccc2)cc1 | 0.631µM* | i | -21.4% | i | ? | 1.41µM*
COC(=O)[C@@]1(Cc2ccc(OC)cc2)[C@H]2c3cc(C(=O)N(C)C)n(C)c3C[C@H]2CN1C(=O)c1ccccc1 | 0.8% | nt | nt | nt | nt | -8.5%
Cc1nc2ccccn2c1C(=O)N/N=C/c1cc(C)n(-c2ccc(Cl)cc2)c1C | 20µM* | i | 0.9% | i | 3.4% | 12.6µM*
O=C(NC1CCCc2c1cnn2-c1ccc(F)cc1F)c1ccccn1 (centres undefined) | ? | i | -5.6% | i | -0.1% | -20.3%
c1ccc2c(c1)ncn2-c1ncnc2sc3c(c12)CCCC3 | ? | i | -0.9% | i | 3.3% | -1.6%
Cc1ccc(Nc2nc3ccccc3c3nnc(C)n23)c(C)c1 | nt | i | nt | i | nt | nt
SMILES | RORg inh | KB-3-1 tox | SW480 rereplic | KB-V1 MDR tox | MCF10A rereplic | VP16 counter
CC(C)C(=O)NC(c1cccc([N+](=O)[O-])c1)c1ccc2cccnc2c1O (centres undefined) | 2.82µM* | ? | 28.7%[9.22 µM] | ? | ? | 2.51µM*
COc1cccc(/C=N/NC(=O)c2c(-c3ccccc3)noc2C)c1OC | nt | i | -8.6% | i | 11.0% | nt
CN1C(=O)/C(=N\OC(=O)c2cccc3ccccc23)c2ccccc21 | ? | i | -1.1% | i | -0.6% | 11.2µM*
Clc1ccccc1Nc1nnc(-c2ccncc2)s1 | ? | ? | -7.2% | 9.2µM* | -7.0% | ?
COc1ccc(C(=O)Nc2ccc(Cl)cn2)cc1Cl | 3.5% | i | ? | i | 18.4µM* | -5.8%
Cc1cc([N+](=O)[O-])ccc1N=Nc1c(N)[nH]n(-c2ccccc2)c1=O | 18.1% | i | -2.7% | i | 11.8% | -2.7%
Cn1nnnc1SCC(=O)N1c2ccccc2Sc2ccccc21 | 5.8% | i | -2.6% | i | 3.1% | 1.9%
COc1cc(C2Sc3ccccc3NC3=C2C(=O)OC3)cc(OC)c1OC (centres undefined) | ? | 23.1µM* | ? | i | ? | 4.8%
Cc1ccc(-c2nc(CN(CC3CCC3)CC3CCCO3)c(C)o2)s1 (centres undefined) | 11.2µM* | i | 0.9% | i | 11.3% | 17.0%
Cc1cc(S(=O)(=O)Nc2cc3c(cc2N2CCOCC2)n(C)c(=O)c(=O)n3C)ccc1F | nt | i | nt | i | nt | nt
CC(SC(C)C(=O)NN=Cc1cccc(Cl)c1)C(=O)NN=Cc1cccc(Cl)c1 (centres undefined) | nt | ? | 9.2µM* | ? | 4.11µM* | nt
COc1cc(OC)cc(C2=Cc3ccccc3C(CC(C)=O)N2c2ccc(C#CCCO)cc2)c1 (centres undefined) | nt | i | nt | i | nt | nt
CCOC(=O)c1c(NC(=O)C2=C(C)NC(=S)NC2c2ccc(F)cc2F)sc(C)c1C (centres undefined) | 2.82µM* | ? | ? | ? | ? | 6.31µM*
Cc1nn(C(=O)c2ccc(Br)cc2)c(C)c1S(=O)(=O)N1CCOCC1 | nt | i | nt | i | nt | nt
Cc1cccn2c(=O)c3cc(C(=O)NC4CCCCC4)c(=N)n(Cc4ccccc4)c3nc12 | 26.5% | ? | 2.31µM* | ? | 2.06µM* | 3.6%
COc1ccc(NC(=S)NNC(=O)C2CC2c2ccc(C)cc2)cc1 (centres undefined) | -21.3% | i | 18.4µM* | i | ? | -16.9%
Oc1c(Cl)cc(Cl)c2cccnc12 | 0.0794µM* | ? | 3.76µM* | i | 6.68µM* | ?
O=C1c2cccc3cccc(c23)C(=O)N1OS(=O)(=O)c1ccccc1 | -20.5% | i | ? | i | 1.8% | -11.5%
CC1(C)NC(=O)N(c2ccc([N+](=O)[O-])c(C(F)(F)F)c2)C1=O | ? | i | -5.9% | i | -2.0% | 15.8µM*!
C=C(C)C(=O)C1CCCCC1 | -0.2% | nt | nt | nt | nt | -1.4%
